# Test results taken from ChEMBL document CHEMBL4513216, “Probing the Open Global Health Chemical Diversity Library for Multistage-Active Starting Points for Next-Generation Antimalarials” (ACS Infect Dis, 2020).
# The campaign covered roughly 69,000 compounds. About 8,600 (12%) showed an effect of 50% or more. Only a selection was taken, and strong results are over-represented in it overall.
# System: Plasmodium berghei
# Experiment: Screen against P. berghei liver stage (PbLuc), transformed with Luciferase, at 10uM
# Assay type: functional, HepG2
# Conditions: tested at 10 uM
row,Compound,INHIBITION
1,Cc1cc(N)nc(SC2CCCN(Cc3ccccc3)C2=O)n1 (centres undefined),26.8%
2,CN(C)C(=O)COCC1CN(CC2CCOCC2)Cc2ncn(C)c21 (centres undefined),4.57%
3,Cc1nccn1-c1cccc(C2CCCN(C(=O)c3cc[nH]n3)C2)n1 (centres undefined),53.8%
4,O=C(CNc1ccc(OC2CCOC2)cc1)NCc1ccco1 (centres undefined),-12.1%
5,Cc1ccc(Oc2c(F)cccc2OC[C@@H](N)CC(C)C)cc1,79.6%
6,Cc1cc(C(=O)O)c2c(Br)cccc2n1,8.7%
7,Cc1ccccc1OC1CCN(CC(=O)Nc2cn(C)nc2C)CC1,17.3%
8,O=C(CN1CCCC1)N1CCCC(c2cc(=O)n3c(n2)CCCCC3)C1 (centres undefined),14.7%
9,Cc1nc(CN(C)C2CCN(CC(=O)N3CCOCC3)C2)no1 (centres undefined),17.3%
10,Cc1cn(-c2ccccc2)nc1NS(=O)(=O)c1cc(C(=O)O)sc1C,8.38%
11,Cc1cc(NC(=O)CN2CCCC2c2c(C)nn(C)c2C)on1 (centres undefined),5.03%
12,Cn1ccc2cc(C(=O)N3CC[C@@]4(O)CCCC[C@H]4C3)ccc21,-4.87%
13,COc1ccc2c(c1)sc(=NC(=O)CSCC(=O)Nc1nccs1)n2C,51%
14,Cc1cc(S(=O)(=O)Nc2onc(C)c2C)sc1C,87.5%
15,Cc1cc(-c2cccc(C(=O)O)c2)nc(C2CCN(C(C)C)CC2)n1,56%
16,Cc1ncsc1-c1nnc(C2CCN(Cc3cccc(Cl)c3)CC2)o1,-6.3%
17,COC(=O)c1cccc(C(=O)N(C)Cc2cccc(O)c2)c1,7.44%
18,Nc1no[n+]([O-])c1C(=O)NCc1ccco1,5.7%
19,Cc1ccc2c(c1)CN(C(=O)c1ccncc1)C(CN(C)C)CO2 (centres undefined),-23.8%
20,CCOC(=O)[C@H]1CNC[C@H]1C(=O)OCC,22%
21,CCOc1ccc(N2CCCN=C2NC(=O)c2cccc(C)c2)cc1,54%
22,CCc1ncc2c(n1)CN(C(=O)CC(C)NC(C)=O)C2 (centres undefined),51.2%

row,Compound,INHIBITION
1,CC(C)(C)C(=O)CN1CCc2ccccc2NCCC1=O,15.4%
2,Cn1cc(CNCC2(N3CCCCC3)Cc3ccccc3C2)cn1,78.1%
3,COCc1nc(CNc2cccc(-c3ncon3)c2)cs1,-42.1%
4,Cc1ccc(OCC2CCCN(C(=O)CCn3ccccc3=O)C2)cc1 (centres undefined),18.5%
5,CN(CCC(C)(C)O)C(=O)C1CCC(=O)N(Cc2ccc(Cl)cc2)C1 (centres undefined),46.9%
6,CN1CCN(C2CCN(Cc3noc(-c4ccccc4)n3)CC2)C1=O,8.11%
7,CC1(C)Cc2ccccc2-c2nc(NCCCO)[nH]c(=O)c21,45.8%
8,CCC1CN(C)c2ccccc2CN1C(=O)Nc1cccc(F)c1 (centres undefined),60.2%
9,CCOCC1c2c(cnn2CC2CC2)CCN1C(=O)c1ccncn1 (centres undefined),6.72%
10,COCC1CC2(CCN(C(=O)c3cc(C)oc3C)CC2)CN1C(C)C (centres undefined),6.8%
11,COc1ccccc1[C@@H]1CN(Cc2ccc3nsnc3c2)C[C@H]1C(=O)O,68.2%
12,CC(C)n1ccc(C(=O)NCC(O)c2c(Cl)cccc2Cl)n1 (centres undefined),24.3%
13,COc1ccnc(N2CCN(C(=O)c3ccn(C)c(=O)c3)CC2)n1,-21.8%
14,CCOCCC(=O)N1CCCN(c2ccccc2C)CC1,15.2%
15,CN1CCN(S(=O)(=O)c2cccc(F)c2)c2ccccc21,46.6%
16,CC(NC(=O)CCC(C)(C)C)C(=O)Nc1ccc(-n2cncn2)cc1 (centres undefined),50%
17,COCCC(=O)N1CCCC1c1csc(Nc2ccccn2)n1 (centres undefined),30.8%
18,O=C([C@H]1C[C@H]2OCC[C@H]2N(C(=O)c2ccnnc2)C1)N1CCCCO1,19.5%
19,CC(=O)N1CCN([C@@H]2CCC[C@@H](NC(=O)c3cccnc3)[C@H]2O)CC1,8.53%
20,CCC(Nc1cccc(OC)c1)C(=O)NCc1ccc2[nH]c(=O)[nH]c2c1 (centres undefined),-0.27%
21,O=C([C@H]1CCCO1)N1CC[C@@H](O)[C@@H]1Cc1ccccc1,21.1%
22,Cn1ccc(C(=O)NCc2cccc(N3CCCCC3=O)c2)cc1=O,45.9%

row,Compound,INHIBITION
1,Cc1ccc(CNC(=O)c2ccc(=O)n(C)n2)c(OC2CCCC2)c1,5.91%
2,CSc1ccc(CN(C(=O)c2cc[nH]n2)C2CC2)cc1,59.1%
3,COc1ccc(OCC2CCCN(c3nc(CO)cs3)C2)cc1 (centres undefined),-3.43%
4,O=C(O)c1ccccc1-n1cc(CN2CCOC(c3cc[nH]n3)C2)cn1 (centres undefined),20.7%
5,O=C(c1ccnnc1)N1CCN2C[C@H](Oc3cccnc3)C[C@H]2C1,-10.2%
6,CCOCC1CN(C(=O)COc2ccccc2C)Cc2ncn(C)c21 (centres undefined),24.6%
7,Cn1cc(CN2CCn3cc(CNC(=O)c4cccn4C)nc3C2)cn1,62.6%
8,Cc1ccc2c(c1)SCC(=O)N2CC(=O)N1CCC[C@H]1c1nc(C)no1,74%
9,CCCC1COCCN1Cc1ccc(NC(C)=O)cc1 (centres undefined),-30%
10,c1cc(CN2C[C@@H]3OCCN(CC4CCCO4)[C@@H]3C2)cs1 (some centres undefined),46.2%
11,Cn1cccc1CNC(=O)N(CCO)C1CCCc2ccccc21 (centres undefined),26.8%
12,Cc1cc(C)n(CC2CCCCN2CC(=O)Nc2nncs2)n1 (centres undefined),11.1%
13,Cn1cc(CN2CC[C@H]3C[C@@H](c4nc(C5CC5)cs4)O[C@@H]3C2)cn1,47%
14,COCC1(Nc2nc(C)nc3c2cnn3C)CCCC1,81.6%
15,O=C(NC1CC1)c1nnn(-c2cccc(C(F)(F)F)c2)c1C1CC1,18.6%
16,CN(CC1(CO)CCOCC1)[C@@H]1c2ccccc2C2(CCNCC2)[C@H]1O,21.55%
17,COc1ccc(CN2CC[C@H]3CO[C@H](CNC(=O)N(C)C)[C@H]3C2)cc1,12.7%
18,COCCN1C(=O)[C@@H]2CC[C@H]1CN(C(=O)Cc1c(F)cccc1Cl)C2,-107%
19,Cc1occc1C(=O)NCCOc1ccc(C(F)(F)F)cn1,27.7%
20,CCc1ncc(CN2CCC(O)(c3ccccc3F)CC2)cn1,18.2%
21,Cc1nc(CCNC(=O)C2CC(=O)N(C(C)C)C2)sc1C (centres undefined),22.3%
22,CCN(CCS(=O)(=O)c1ccc(Cl)cc1)Cc1ccc(OC)c(OC)c1,70.5%

row,Compound,INHIBITION
1,O=S(=O)(c1cncc(F)c1)N1CCC2(CCCCC2)C1,19.3%
2,CN1CCN(c2ccc(Cl)cc2NC(=O)c2ccco2)CC1,35.1%
3,Cn1ncc2c(NCCn3cccc3)nc(C3CCCC3)nc21,29.4%
4,CC1CCCN(C(=O)CCc2cccnc2)C1 (centres undefined),20.9%
5,Cc1cc(=O)n(CCNS(=O)(=O)c2cccc(C(F)(F)F)c2)cn1,68.5%
6,CSc1ncc(CNC(C)c2cnn(-c3ccccc3)c2C)cn1 (centres undefined),36.7%
7,CCCS(=O)(=O)CCSc1cccc(C#N)c1,51.4%
8,COCCN(C)C(C(=O)O)c1ccc(F)c(Cl)c1 (centres undefined),40.3%
9,O=C(NCCC1COc2ccccc2O1)c1ccc(-c2cc[nH]n2)nc1 (centres undefined),-21.6%
10,CC(=O)c1ccc(C(=O)NCCCOC(C)c2ccccc2)s1 (centres undefined),29.2%
11,CC(C)(C)OC(=O)NCCNC(=O)c1ccc(-c2ccco2)[nH]c1=O,7.12%
12,N#Cc1cccnc1N1CCCN(C(=O)CCn2cncn2)CC1,14.1%
13,COc1ccc(NC(=O)CCSc2ccc3nncn3n2)c(OC)c1,28.1%
14,CN(C)c1ccc(C2CCN(c3cnccn3)CC2)nc1,1.93%
15,CSCCC1c2nc[nH]c2CCN1Cc1ccccc1C(F)(F)F (centres undefined),69.1%
16,CC(O)c1cn(CC2CCN(C(=O)c3cccc(N(C)C)c3)CC2)nn1 (centres undefined),55.7%
17,CCCc1cc(=O)[nH]c(-n2nc(C3CC3)cc2N)n1,94%
18,CCN(CC)S(=O)(=O)c1ccc2c(c1)N(Cc1ccccn1)C(=O)CS2,13.1%
19,Cc1ncsc1-c1nnc(C2CCN(Cc3ccc(Cl)cc3)CC2)o1,76.8%
20,Cc1cnn(CC2CCCN2C(=O)Cc2c(C)noc2C)c1 (centres undefined),29.4%
21,O=C(COc1ccccc1Br)N1CCOc2ccncc21,9.35%
22,C[C@H](NC(=O)C1CC1)c1nc2cc(-c3ccc(F)cc3)ncn2n1,49.6%

row,Compound,INHIBITION
1,CCN(CC)Cc1ccc(C(=O)N2CCCC2Cn2cccn2)o1 (centres undefined),4.05%
2,Cc1ccc(CN(CCN(C)C)C(=O)Nc2cnn(C)c2)s1,46.4%
3,CN(C)S(=O)(=O)N1CC[C@]2(C[C@H](OCc3ccccn3)CO2)C1,57.1%
4,Cc1ccc(-c2cc(C(F)(F)F)nc(N3CCOCC3)n2)s1,29.8%
5,CCN(CC(=O)N(C)C)C(=O)c1nc(C)n(-c2ccccc2Cl)n1,-28.7%
6,CC(C)NC(=O)N1CCN(Cc2ccccn2)CC2(CC(=O)N(C)C2)C1 (centres undefined),42.4%
7,Cc1cnc(C(=O)N2C[C@H]3CN(Cc4cccc(F)c4)C(=O)[C@H]3C2)cn1,-9.71%
8,Cc1noc(C)c1CC(=O)NCC(C)N1CCOCC1 (centres undefined),46.1%
9,CC(=O)NCCNC(=O)Nc1cc(C(C)(C)C)sc1C#N,42.7%
10,Cc1cnn(CCNCC(O)COc2ccc(Cl)cc2)c1 (centres undefined),45.8%
11,COc1cc(C2Nc3cc(Cl)ccc3C3=NCCN32)ccc1O (centres undefined),-43%
12,N#Cc1cccnc1N1CCCC(CO)(Cc2ccccc2F)C1 (centres undefined),-17.2%
13,Cn1ccnc1-c1nccn1C[C@@H]1CCCN2CCCC[C@H]12,12%
14,Cn1ccc(C(=O)N2CCCCC23CC(=O)N(Cc2ccccc2)C3)n1 (centres undefined),-52.9%
15,COc1cc(F)ccc1-c1cc(N)ccn1,49.6%
16,CC(=O)N1CCC2(CC1)CC(C(C)C)=NO2,25.1%
17,CCCS(=O)(=O)N1C[C@@H](Oc2ncccc2F)[C@H]2OCCC[C@H]21,30.3%
18,O=C(c1ccoc1)N1CCCC2(CCC(=O)N2Cc2ccncc2)C1 (centres undefined),51.2%
19,Fc1ccc(CN2CCCC2c2cncc(-n3ccnc3)n2)cc1 (centres undefined),22.7%
20,CCc1[nH]c2c(CNC(=O)C3CCC(=O)NC3)cc(C)cc2c1C (centres undefined),-8.75%
21,O=C(C1CCCCC1)N1CCC2(COc3ncccc3S(=O)(=O)N2)C1 (centres undefined),50.7%
